High-throughput results: PubChem BioAssay, National Center for Advancing Translational Sciences (NCATS)
HTT ATP protect = protects HTT-Q103 PC12 cells, measured by ATP | PC12 HTT-Q103 induced, cytoprotection, ATP luminescence, 40 h | AID 1471 | 230,000 tested, 0.14% active | Potency, µM (titrated, usually from 56.4 µM), without a hit: cytoprotection (ATP increase), hits mostly activators; note: % of control where 0% means no effect; nearly all actives have a fitted effect of over 45% in size
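Stable PC12 Q103-GFP cells in serum-supplemented, phenol red-free DMEM; induction by tebufenozide at 100 nM final; compound dose series; cell viability quantified luminescently from ATP.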
HepG2 tox-1 = counter-screen for TGF-b inhibitors: cytotoxicity in HepG2 cells | HepG2 CAGA-GFP viability, ATP luminescence, 18 h | Potency, µM (highest dose often 46.1 µM), inactives show at the highest dose activity change, negative = cytotoxicity, actives largely listed as cytotoxic | 410,000 tested, 0.76% active | AID 588856
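HepG2 CAGA-GFP cells (1000/well, DMEM with 1% FBS) received compound, then TGF-beta at 500 pg/mL final, and were incubated 18 hours at 37 degrees C. Viability was read by CellTiter-Glo luminescence. Media-only wells were set as complete cell-killing and DMSO as no toxicity.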
S2 tox = reduces viability in counter-screen for ATXN expression inhibitors. Potency, µM (doses to about 56.7 µM), actives largely listed as cytotoxic. S2 cells (HEK-293 line with an ATXN2-luciferase reporter) viability, CellTiter-Fluor protease fluorescence, 24 h. AID 651635. 400,000 tested, 0.49% active; note: nearly all actives have a fitted effect of over 40% in size
ATXN2 expr inh = ATXN2 expression inhibition; HEK-293 ATXN2-luciferase reporter, luminescence, 24 h; Potency, µM (titrated, usually from 57 µM), inactives show at the top dose activity change, negative = inhibition, most hits filed as inhibitors; 360,000 tested, 0.72% active; AID 1745845; note: % is set by controls: 0 for no effect and ±100 for the full control effect; nearly all actives have a fitted effect of over 55% in size
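qHTS (up to 57 uM final) was run with 24 h compound exposure of reporter cells at 37 °C. Each well was multiplexed: SteadyGlo luminescence measured ATXN2-luciferase expression after a fluorogenic Gly-Phe-AFC viability readout (25 uM final).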
HTT aggregate = mutant huntingtin aggregation inhibition; Potency, µM (series often up to 46.1 µM), for the others: top-dose activity change, negative = inhibition, usual class: inhibitors; 220,000 tested, 1.1% active; PC12 HttQ103-GFP aggregates, Acumen cytometry, 40 h; note: % is set by controls: 0 for no effect and ±100 for the full control effect; nearly all actives have a fitted effect of over 60% in size
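Read-out: GFP aggregate count by laser scanning cytometer (488 nm excitation, 500-530 nm emission, 1–25 µm objects >6 SD above background). Cells: PC12, inducible HTTex1-Q103-GFP, 100 nM tebufenozide; compounds titrated.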
TGFb SMAD3 inh = inhibitors of TGF-b signaling; HepG2 CAGA-GFP TGF-b/SMAD3 reporter, GFP fluorescence, 18 h; TGF-beta stimulated, 500 pg/mL final; Potency, µM (series often up to 46.1 µM), without a hit: at the highest dose activity, negative = inhibition, actives largely listed as inhibitors; 410,000 tested, 1.2% active; AID 588855; note: % is set by controls: 0 for no effect and ±100 for the full control effect; nearly all actives have a fitted effect of over 65% in size
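HEPG2 CAGA-GFP reporter cells (1000/well, DMEM with 1% FBS) received compounds, then recombinant TGF-beta at 500 pg/mL final for 18 hours at 37 degrees C. Per-cell GFP summed per well was normalised to unstimulated and stimulated DMSO controls before curve fitting.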
TGFb confirm = TGF-b pathway inhibition, cherry-pick retest | shares compounds with TGFb SMAD3 inh | HepG2 CAGA-GFP TGF-b reporter, GFP fluorescence, 18 h; cells stimulated with TGF-beta, 500 pg/mL | Potency, µM (doses to about 46.1 µM), without a hit: at the highest dose activity, negative = inhibition, actives largely listed as inhibitors | 1,600 tested, 63% active | AID 720534; note: % is set by controls: 0 for no effect and ±100 for the full control effect; nearly all actives have a fitted effect of over 65% in size
HepG2 tox-2 = counter-screen for TGF-b inhibitors: cytotoxicity in HepG2 cells. 1,600 tested, 27% active. HepG2 CAGA-GFP viability, ATP luminescence, 18 h; cells stimulated with TGF-beta, 500 pg/mL. shares compounds with TGFb SMAD3 inh. Potency, µM (series often up to 46.1 µM), for inactives: at the highest dose activity, negative = cytotoxicity, hits mostly inhibitors. AID 720535; note: % is set by controls: 0 for no effect and ±100 for the full control effect; nearly all actives have a fitted effect of over 70% in size
TGFb CCL64 inh = blocks TGF-b signaling in CCL64 reporter cells; shares compounds with TGFb SMAD3 inh; CCL64 CAGA-GFP reporter, TGF-b stimulated, GFP fluorescence, 18 h; 1,600 tested, 41% active; Potency, µM (doses to about 46.1 µM), inactives show at the top dose activity, negative = inhibition, hits mostly inhibitors; note: nearly all actives have a fitted effect of over 65% in size
TGFb COP inh = blocks TGF-b signaling in HepG2 COP reporter. shares compounds with TGFb SMAD3 inh. HepG2 COP-GFP TGF-b reporter, GFP fluorescence, 18 h; cells stimulated by added recombinant TGF-beta. Potency, µM (highest dose often 46.1 µM), for inactives: top-dose activity, negative = inhibition, most hits filed as inhibitors. 1,600 tested, 3% active; note: nearly all actives have a fitted effect of over 70% in size
* marks the source's active call; other numbers are inactive results; i = inactive; ? = inconclusive; · = no result given; [ ] = dose if it differs, or a comment. Sampled rows, rich in hits. Any-hit rate of the full collection: about 2.8%. Calls come from the whole dose curve; as a rule, active = well fitted curve in the direction sought with a large enough effect; inconclusive = small, poorly fitted or top-dose-only effect, or another doubt; inactive = no such curve, though single readings can be large; an effect the other way counts as inactive or inconclusive. Potency is the fitted concentration of half-maximal effect.

SMILES	HTT ATP protect	HepG2 tox-1	S2 tox	ATXN2 expr inh	HTT aggregate	TGFb SMAD3 inh	TGFb confirm	HepG2 tox-2	TGFb CCL64 inh	TGFb COP inh
COc1cc(=O)n2c(c1C(=O)NCc1nonc1C)CCN(Cc1c[nH]c3ccccc13)CC2	·	·	i	·	·	·	·	·	·	·
COc1cc(NC(=O)C2Cc3ccccc3CN2S(C)(=O)=O)cc(OC)c1 (stereo unspecified)	·	25%	i	-27%	·	11µM*	-21%	-6%	-21%	8%
CC(C)CCCCCCCCCCCCC(=O)NCC(=O)NC1C(C)OC(Nc2ncnc3nc[nH]c23)C(O)C1O (stereo unspecified)	·	-25%	?	?	·	0.35µM*	1µM*	?	0.52µM*	-29%
COc1ccc(C2CC(c3ccccc3)Oc3cc4c(cc32)OCO4)cc1 (stereo unspecified)	·	-24%	·	·	·	-26%	·	·	·	·
Cc1ncc2c(c1CNC(=O)c1cncs1)CCN(C(=O)c1ccc(-c3ccccc3)cc1)C2	·	·	i	·	·	·	·	·	·	·
O=c1[nH]c2ccc(Br)cc2o1	·	9%	i	6%	·	21%	·	·	·	·
COC(=O)c1ccccc1NC1=C/C(=N\S(=O)(=O)c2cccs2)c2ccccc2C1=O	-89%	-23%	7.1µM*	4µM*	?	?	7.3µM*	15µM*	3.3µM*	16µM*
O=C1c2ccccc2C(=O)c2c1oc(C(F)(F)F)c2C(=O)c1ccccc1	-98%[10 µM]	1.1µM*	?	?	5µM*	1.1µM*	4.6µM*	4.1µM*	4.6µM*	3.7µM*
O=C(Nc1ccc(C(F)(F)F)cc1)N1CCN(c2ccnc3cc(Cl)ccc23)CC1	-31%[10 µM]	19%	?	?	31%[9.22 µM]	11µM*	23µM*	?	?	73%
C[C@H](NC(=O)c1nc[nH]c1C(=O)NCCCCCNC(=O)OC(C)(C)C)C(=O)OC(C)(C)C	-14%[10 µM]	-31%	?	-27%	-15%[9.22 µM]	?	-11%	-3%	?	-1%
O=C(COc1ccc([N+](=O)[O-])cc1)NCc1cccnc1	28%[10 µM]	-4%	i	13%	8%	-1%	·	·	·	·
O=C(Nc1cccc(C(F)(F)F)c1)C1Cc2c(-c3ccc(Cl)cc3)ccnc2O1 (stereo unspecified)	·	-62%	?	-28%	·	8.9µM*	?	?	?	38%
Cc1cnc2ccc3ccccc3c2c1C	·	-2%	·	·	·	-17%	·	·	·	·
Clc1cccc(Nc2nc(-c3ccncc3)nc3ccccc23)c1	26%[10 µM]	-41%	?	?	5%[9.22 µM]	2%	?	?	?	9%
CC(C)(C)n1ncc2c(=O)n(Cc3ccc([S+](=O)([O-])N4CCOCC4)cc3)cnc21	·	-15%	·	·	·	0%	·	·	·	·
CN1CCN(c2nc(-c3ccc(Cl)s3)cs2)CC1	-22%	-73%	i	13%	9%	0%	·	·	·	·
CC(=O)Nc1cccc(-c2ccnc3c2CC(C(=O)Nc2ccc(F)c(Cl)c2)O3)c1 (stereo unspecified)	·	-29%	·	?	·	?	·	·	·	·
CCc1ccc2c(c1)C(=O)c1ccccc1C2=O	·	9%	i	72%	7%	2%	·	·	·	·
COc1ccc(-c2cc(-c3c(O)c(OC)c4occc4c3OC)[nH]n2)cc1OC	-9%[10 µM]	-29%	i	2%	?	7.9µM*	?	?	?	61%
Cc1ccccc1OCc1n(CC(=O)OC2CC(C)CCC2C(C)C)c2ccccc2[n+]1C (stereo unspecified)	-163%	16µM*	25µM*	?	?	7.9µM*	·	·	·	·
COc1cc(=O)n2c(c1C(=O)NCc1ccco1)CCN(Cc1ccc3nsnc3c1)CC2	·	·	i	·	·	·	·	·	·	·
Cc1cc(C(C)(C)C)oc1C(=O)N(CC(=O)NC1CCCC1)c1ccc(F)cc1	6%[10 µM]	-30%	i	-21%	?	?	·	·	·	·
CCOc1ccc(N(CC(=O)Nc2ccccc2OCC)S(=O)(=O)c2c(C)noc2C)cc1	·	-12%	i	·	·	5µM*	6.5µM*	8%	4.1µM*	-19%
CN1CCN(C2=C(NS(=O)(=O)c3ccccc3)C(=O)c3ccccc3C2=O)CC1	·	-47%	i	-27%	·	?	·	·	·	·
Cc1cc2nn(-c3ccc(Cl)cc3)nc2cc1N	·	-37%	·	·	·	0.79µM*	6.5µM*	2.6µM*	6%	40%
CCOC(=O)/C=C/CCC/C=C/C(=O)c1ccccc1	2%	·	·	·	·	·	·	·	·	·
Cc1cccc(C2(c3cccc(C)c3)CC2C(=O)Nc2ccc([N+](=O)[O-])cc2O)c1 (stereo unspecified)	5%[10 µM]	11µM*	18µM*	?	?	7.9µM*	6.5µM*	12µM*	7.3µM*	12%
